Bioassay records from PubChem BioAssay.
The list is not random: actives were taken first. Their share in the collection is about 7.2%.
NIH3T3 tox – kills NIH 3T3 cells; NIH 3T3 viability, CellTiter-Glo ATP luminescence, 48-72 h; Potency, µM (top dose mostly 96.7 µM), inactives show at the top dose activity change, negative = cytotoxicity, most hits filed as inhibitors; 4.3% of 94,000 active; AID 1345082; note: nearly all actives have a fitted effect of over 55% in size
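Cytotoxicity is measured as loss of cellular ATP: NIH 3T3 cells (400/well) are exposed to compound for 48 or 72 hr at 37 °C, then CellTiter-Glo luminescence is imaged after 10 min at room temperature.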
SNCA expr inhib – inhibitors of alpha-synuclein (SNCA) gene expression. HEK-293 SNCA-luciferase knock-in, luminescence, 24 h. Potency, µM (series often up to 57.2 µM), without a hit: at the highest dose activity change, negative = inhibition, most hits filed as inhibitors. 0.17% of 140,000 active. AID 1671194;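 note: plate controls were DMSO cells for no effect and cell-free wells for full effect; nearly all actives have a fitted effect of over 45% in size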
SNCA viab count – counter-screen for SNCA expression inhibitors: cell viability. AID 1671193. HEK-293-SNCA-luc viability, GF-AFC fluorescence, 24 h. 0.12% of 150,000 active. Potency, µM (top dose mostly 57.1 µM), without a hit: at the top dose activity change, negative = cytotoxicity, usual class: cytotoxic;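 note: 0% = DMSO-treated cells and -100% = medium-only wells without cells; nearly all actives have a fitted effect of over 30% in size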
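HEK-293-SNCA-luc cells (1500/well) plated 24 h, then exposed 24 h to a dilution series; GF-AFC added 30 min at 37C, fluorescence 405/540 nm; normalised to medium-only and DMSO wells, Hill fit.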
NPR1 antag – human Npr1 receptor antagonism; P16066; HEK293 hNpr1 GloSensor cGMP, ANP-stimulated luminescence; Potency, µM (top dose mostly 46.3 µM), inactives show at the top dose activity change, negative = inhibition, most hits filed as inhibitors; 1.6% of 76,000 active; AID 1347048; calls by dose curve; note: nearly all actives have a fitted effect of over 60% in size
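HEK293 cells stably expressing human Npr1 and cGMP GloSensor pGS-40F, loaded 2 h with 2% GloSensor reagent, given compound 30 min at room temperature. Luminescence read before and 20 min after 0.1 nM hNppA.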
HEK293 tox – HEK 293 cell cytotoxicity; HEK 293 viability, ATP luminescence (CellTiter-Glo), 48-72 h; Potency, µM (series often up to 115 µM), for inactives: at the top dose activity change, negative = cytotoxicity, usual class: inhibitors; 6.6% of 94,000 active; AID 1345083; note: nearly all actives have a fitted effect of over 60% in size
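CellTiter-Glo luminescence (cellular ATP) was read after 48 or 72 hr of compound exposure at 37 degree Celsius. Cells were HEK 293 plated at 250 cells/well.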
Luciferase inh – inhibitors of firefly (Photinus pyralis) luciferase | P08659 | purified P. pyralis luciferase, luminescence, biochemical | Potency, µM (doses to about 115 µM), usual class: inhibitors | 2.5% of 76,000 active | AID 1347043; note: nearly all actives have a fitted effect of over 65% in size
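Luminescence read by CCD imaging after purified firefly luciferase (10nM final) was added to substrate buffer holding 10uM D-luciferin and 10uM ATP, pH 7.5, pre-dosed with compound.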
* = called active by the depositor; i = inactive; ? = inconclusive; . = no result given; [ ] = remark or other dose. Unless noted, calls come from the whole dose curve; as a rule, active = well fitted curve in the direction sought with a large enough effect; inconclusive = small, poorly fitted or top-dose-only effect, or another doubt; inactive = no such curve, though single readings can be large; an effect the other way counts as inactive or inconclusive. Unless noted, % is set by controls: 0 for no effect and ±100 for the full control effect; potency is the fitted concentration of half-maximal effect.

SMILES	NIH3T3 tox	SNCA expr inhib	SNCA viab count	NPR1 antag	HEK293 tox	Luciferase inh
Cc1ccc(-c2cc3c(ccn3C)c(C(=O)NCc3cccnc3)n2)cn1	35µM*	60%[87.6 µM]	-9%[87.6 µM]	8%[70.6 µM]	?	i
O=C(NC1CC1)C1CCCCN1Cc1ccc(-c2ccsc2)cc1 (stereo unspecified)	79µM*	-23%[87.6 µM]	4%[87.6 µM]	.	?	.
COCC(=O)N1c2ccccc2CC1c1noc(C(C)C)n1 (stereo unspecified)	0%	103%	8%	5%	i	16µM*
C=CCNC1=C2C[C@@H](C)C[C@H](OC)[C@@H](O)[C@@H](C)C=C(C)[C@H](OC(N)=O)[C@@H](OC)C=CC=C(C)C(=O)NC(=CC1=O)C2=O	.	?	-24%	.	.	.
O=C(NCC1CCN(c2cc(-c3ccc(F)cc3)[nH]n2)CC1)c1cc(C2CC2)[nH]n1	?	-15%	-3%	-27%	?	?
O=C(CC1CCCC1)N1CCC2(CC1)CC(N(Cc1ccc(F)cc1)C1CC1)CCO2 (stereo unspecified)	?	?	-4%	-22%	45µM*	i
O=C(Nc1ccccc1)N1CCCC1C(=O)N1CCCC1c1nc2ccncc2[nH]1 (stereo unspecified)	0%	-29%	-18%	.	i	.
O=C(Cc1ccccc1F)N1CCOc2ccc(CN3CCc4ccccc4C3)cc2C1	-28%	-23%	?	-29%	45µM*	i
O=C(c1ccc2cc[nH]c2c1)N1CCCN(c2cc(-c3ccc(F)cc3)[nH]n2)CC1	?	-22%	-6%	?	40µM*	i
CN(C)[S+](=O)([O-])c1ccc2c(c1)OCCN(Cc1ccccc1Cl)C2	56µM*	-29%[87.6 µM]	-30%[87.6 µM]	-30%[70.6 µM]	?	i
COC(=O)c1ccc(COC[C@@H]2CN(C(C)C)S(=O)(=O)[C@H]2c2ccccc2)cc1	?	.	.	.	40µM*	.
Cc1cccc(C)c1CN1CC2(COCC1=O)CN(c1ccc(C(F)(F)F)cn1)C2	89µM*	7%[87.6 µM]	1%[87.6 µM]	-17%[70.6 µM]	?	i
COc1cc(OC)cc(C(=O)Nc2ccc3c(c2)CN(Cc2ccc(F)cc2)C(=O)C(C)O3)c1 (stereo unspecified)	?	-28%	-4%	-20%	?	i
COc1cccc(-c2cc(C(=O)N3CCC(C#N)CC3)c3cnn(C)c3n2)c1	-23%	.	.	.	-21%	.
CN(Cc1ccccc1)Cc1cc(C[C@@H]2C[C@H](NC(=O)C3CCC3)C2(C)C)no1	?	?	-14%[87.6 µM]	?	35µM*	i
COc1ccccc1C(=O)N1CCCn2nc(C)c(-c3ccccc3N3CCCC3)c21	?	-25%[87.6 µM]	-15%[87.6 µM]	-11%[70.6 µM]	56µM*	i
COCCNC(=O)c1coc(COc2ccc3c(c2)C(c2ccc(F)cc2)N(C(=O)C(C)C)CC3)n1 (stereo unspecified)	-28%	19%	11%	-1%	8.9µM*	i
N#Cc1cccc(CN2CCOC[C@H]2c2ncc(-c3ccc(Cl)cc3)[nH]2)c1	100µM*	?	?	?	?	i
Cc1cc(C(=O)NCC2CC2)c2c(C3CCNC3)noc2n1 (stereo unspecified)	i	22%	6%	.	i	.
O=C(c1cccc(F)c1)N1CCN2C(=O)N(C3CCCCC3)C(=O)[C@@H]2C1	?	3%[87.6 µM]	1%[87.6 µM]	-2%[70.6 µM]	-13%[172 µM]	i
CC(C)CNc1ccc2c(n1)C(C)(C(=O)N1CCC1)CN(Cc1ccccc1)C2 (stereo unspecified)	?	10%[87.6 µM]	?	6%[70.6 µM]	?	i
CC(=O)N1CCN(Cc2ccc(OCCCN3CCOCC3)cc2)CC1	i	3%	8%	3%	i	i
O=C(NCCCN1CCCC1)c1ccc(-c2ccc(N3CCCCC3)nc2)cc1	?	21%	0%	0%	?	?
